In PubChem BioAssay AID488908 (National Center for Advancing Translational Sciences (NCATS), 2010):
Records with an inconclusive call do not appear. Where a call stands in place of a potency, no number is given. The source made the active and inactive calls. Calls come from the whole dose curve; as a rule, active = well fitted inhibition curve with a large enough effect; inconclusive = small, poorly fitted or top-dose-only effect; inactive = flat fitted curve, though single readings scatter.

assay: Secondary Assay for lipid storage modulators: Cytotoxcity for probe SAR; details: Drosophila S3 cells viability, CellTiter-Glo luminescence, 24 h, with oleic acid added (1 µL, 400 µM); series mostly up to 46.1 µM
Summary of the method: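 Drosophila S3 embryonic cells, 5,000/well, exposed to compound at several concentrations with 400 uM oleic acid stock added, 24 h at 24 degrees C; viability by CellTiter-Glo luminescence.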

Row | SMILES | Potency
1 | CCOc1ccc(CCNC(=O)c2cnon2)cc1OCC | inactive
2 | CCc1sc(NC(=O)Cc2cccs2)nc1-c1ccccc1 | inactive
3 | CCOC(=O)C1CCN(C(=O)C2(NC(=O)Nc3ccc(F)cc3F)CCCCC2)CC1 | inactive
4 | COc1cc(Nc2ncc(F)c(Nc3ccc4c(n3)NC(=O)C(C)(C)O4)n2)cc(OC)c1OC | inactive
5 | CN(C)CC(=O)NC1CCCc2c1cnn2-c1ccc(F)cc1F (centres undefined) | inactive
6 | CCOC(=O)C1CCN(C(=O)C2(NC(=O)Nc3ccccc3Cl)CC2)CC1 | inactive
7 | O=C(O)c1cccc(-c2noc(-c3ccccc3F)n2)c1 | inactive
8 | O=C(Cc1cccs1)Nc1nc(-c2ccncc2)cs1 | inactive
9 | O=C(CSc1nnc(NCc2ccccc2)s1)Nc1nc(-c2ccc(F)c(F)c2)cs1 | inactive
10 | O=C(NCCc1ccc2c(c1)OCO2)c1cc2sccc2[nH]1 | inactive
11 | O=C(NCCc1ccc2c(c1)OCO2)c1cc2sccc2n1Cc1ccccc1 | inactive
12 | O=C(NC1CCCc2c1cnn2-c1ccc(F)cc1F)c1ccc(C(=O)c2ccccc2)cc1 (centres undefined) | 11.2 µM (active)
13 | Cc1cccc(Nc2nnc(SCC(=O)Nc3nc(-c4ccc(F)cc4)cs3)s2)c1 | inactive
14 | CCOc1ccc(CCNC(=O)c2cc3sccc3n2Cc2ccc(-n3cncn3)cc2)cc1OCC | inactive
15 | CC(C)(C)OC(=O)NC1CCCc2c1cnn2-c1ccc(F)cc1F (centres undefined) | 9.96 µM (active)
16 | Cc1ccc(C)c(-c2csc(NC(=O)CSc3nnc(Nc4ccc(OC(F)(F)F)cc4)s3)n2)c1 | inactive
17 | O=C(NC1CCCc2c1cnn2-c1ccc(F)cc1F)c1cnccn1 (centres undefined) | 3.97 µM (active)
18 | O=C(NC1CCCc2c1cnn2-c1ccc(F)cc1F)c1cccc(=O)[nH]1 (centres undefined) | 2.81 µM (active)
19 | O=C(O)CCc1ccc(NCc2cccc(Oc3ccccc3)c2)cc1 | inactive
20 | CCOc1ccc(CCNC(=O)C2(c3ccccc3)CC2)cc1OCC | inactive
21 | O=C(NC1CCCc2c1cnn2-c1ccc(F)cc1F)c1ccsc1 (centres undefined) | 3.97 µM (active)
22 | CC(=O)NCc1ccc(-c2csc(NC(=O)Cc3cccs3)n2)cc1 | inactive
23 | O=C(NCCc1ccc(O)c(O)c1)c1cc2sccc2[nH]1 | inactive
24 | CCOC(=O)C1CCN(C(=O)C2(NC(=O)Nc3ccccc3Cl)CCC2)CC1 | inactive
25 | O=C(c1cc2sccc2n1Cc1ccccc1)N(CCc1ccc(O)c(O)c1)Cc1ccccc1 | inactive
26 | O=C(Nc1cccc2nn(-c3ccc(F)cc3)cc12)c1ccccn1 | 12.5 µM (active)
27 | CCOC(=O)C1CCN(C(C)C(=O)NC(=O)NC2CCCCC2)CC1 (centres undefined) | inactive
28 | CCOC(=O)C1CCCN(C(=O)C2(NC(=O)Nc3ccc(F)cc3F)CCCCC2)C1 (centres undefined) | inactive
29 | CCOc1ccc(CCNC(=O)Cc2ccccc2)cc1OCC | inactive
